Results: PubChem BioAssay (NCATS)
Records with an inconclusive call do not appear. Unmarked numbers belong to inactive results. Activity calls are given as the source filed them. The call rests on the fitted dose curve; in most records, active means well fitted inhibition curve with a large enough effect; inconclusive means small, poorly fitted or top-dose-only effect; inactive means flat fitted curve, though single readings scatter.

Tested on: CRL-7250
Assay: Cytotoxic Profiling of Annotated Libraries Using Quantitative High-Throughput Screening (AID 1296008); further: nearly all actives have a fitted effect of over 60% in size
Conditions: Five cell lines viability, CellTiter-Glo ATP luminescence, 48-72 h; max response: stronger effect = lower value
In short: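 Compounds were pin-transferred onto cells and incubated 48 or 72 hr at 37 degree Celsius, 95% humidity. CellTiter-Glo was added, plates sat 10 min at room temperature, then ATP-coupled luminescence was imaged as the viability read-out.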
On the % scale 0 is the no-effect control and ±100 the full control effect; potency means the concentration at half of the fitted maximal effect.

First: O=C(O)c1cccc(S(=O)(=O)N2CCc3ccccc3C2)c1
Second: CC(C)CNCc1ccc(-c2ccccc2S(=O)(=O)N2CCCC2)cc1
The max response of the first is lower: 0.0752% for the first, 1.47% for the second.

Compared with `c1ccc(-c2csc(N3CCOCC3)n2)cc1`, `CCOc1ccc(S(=O)(=O)n2c(C)nc3ccccc32)cc1` is lower in max response: 1.19% for the first, -1.87% for the second.

Going from `CC[C@H]1OC(=O)[C@](C)(F)C(=O)[C@H](C)[C@@H](O[C@@H]2O[C@H](C)C[C@H](N(C)C)[C@H]2O)[C@](C)(OC)C[C@@H](C)C(=O)[C@@H](C)[C@H]2N(CCCCn3cc(-c4cccc(N)c4)nn3)C(=O)O[C@]12C` to `CC(=O)OC[C@]12[C@H](OC(C)=O)C(=O)[C@@H]3[C@@H](OC(C)=O)[C@@]14O[C@@]3(C)COC(=O)c1cccnc1[C@@H](C)[C@H](C)C(=O)O[C@@H]([C@H](O)[C@@H]2OC(C)=O)[C@]4(C)O`, the max response rises from -0.28% to 0.341%.

Going from `C[C@@H]1O[C@@H](O[C@H]2[C@@H]3C=CO[C@@H](O[C@@H]4O[C@H](CO)[C@@H](O)[C@H](O)[C@H]4O)[C@@H]3[C@@]3(CO)O[C@@H]23)[C@H](OC(=O)/C=C/c2ccccc2)[C@H](O)[C@H]1O` to `OC[C@H]1O[C@@H](OC[C@H]2O[C@@H](OC/C=C/c3ccccc3)[C@H](O)[C@@H](O)[C@@H]2O)[C@@H](O)[C@@H]1O`, the max response rises from -0.445% to 0.699%.

Going from `CCNC(=O)Nc1ncc(-c2cc(-c3c(C)cc(OC)cc3C)nc(-c3cnccn3)n2)s1` to `COc1cc(C)c(C(=O)Oc2cc(C)c(C(=O)Oc3cc(C)c(C(=O)NC(C)C(=O)O)c(O)c3)c(O[C@@H]3O[C@H](CO)[C@@H](O)[C@H](O)[C@H]3OC(C)=O)c2)c(OC)c1` (stereo not given in full), the max response falls from -11.4% to -13.8%.

First: C/C(=C\C=C\C(C)C1CCC2(C)C3CCC4C(C)(C)C(=O)CCC45CC35CCC12C)C(=O)O (stereo not given)
Second: CC1CC(C(O)C(C)(C)O)OC2CC3(C)C4(C)CCC5C(C)(C)C(=O)CCC5(C)C4CCC3(O)C12O (stereo not given)
The max response of the first is lower: -5.15% for the first, 3.36% for the second.

First: Cc1cccc(S(=O)(=O)N2CCC[C@@H]2CCN2CCC(C)CC2)c1
Second: CCOC(=O)C(CCc1ccccc1)NC(C)C(=O)N1C(=O)N(C)CC1C(=O)O (stereo not given)
The max response of the first is lower: -2.64% for the first, 3.58% for the second.

First: CC1=C(CCC(C)O[C@@H]2O[C@H](CO)[C@@H](O)[C@H](O)[C@H]2O)C(C)(C)CCC1=O (stereo not given in full)
Second: O=C1CCC=CC1(O)C(=O)OCc1ccccc1O[C@@H]1O[C@H](CO)[C@@H](O)[C@H](O)[C@H]1O (stereo not given in full)
The max response of the first is lower: -22.3% for the first, -18.5% for the second.

Going from `COc1cc(C(=O)OC[C@H]2O[C@@H](Oc3ccccc3/C=C/C(=O)O)[C@H](O)[C@@H](O)[C@@H]2O)cc(OC)c1OC` to `COc1ccc([C@@H]2OC[C@H]3[C@@H]2CO[C@@H]3c2ccc(OC3OC(CO)C(O)C(O)C3O)c(OC)c2)cc1OC` (stereo not given in full), the max response falls from -2.66% to -6.62%.

Going from `CC(C)=CCCC1(C)C=Cc2c(c(C)cc3c2[nH]c2ccccc23)O1` (stereo not given) to `COc1ccc([C@@]2(O)c3c(ccc4c3OC(C)(CCC=C(C)C)C=C4)NC(=O)[C@@H]2OC)cc1` (stereo not given in full), the max response rises from -19.1% to 4.89%.

Going from `C/C1=C\CCC(C)CCO[C@@H]2O[C@H](CO[C@@H]3OC[C@H](O)[C@H](O)[C@H]3OC1=O)[C@@H](O)[C@H](O)[C@H]2O` (stereo not given in full) to `CC1CC2OC3(OC2C(C)(C)O)C1C1(C)CCC24CC25CCC(O[C@@H]2OC[C@@H](O)[C@H](O)[C@H]2O)C(C)(C)C5CC=C4C1(C)C3O` (stereo not given in full), the max response falls from -2.22% to -7.03%.

Compared with `C/C=C/c1ccc2oc(-c3ccc(O)c(OC)c3)c(C)c2c1`, `COC(=O)CCSCc1ccc(-c2onc(C)c2NC(=O)OC(C)c2ccccc2Cl)cc1` (stereo not given) is higher in max response: -27.9% for the first, -4.23% for the second.

First: CC1OC(OC2C(C)OC(OC3C(OC(=O)C45CCC(C)(C)CC4C4=CCC6C7(C)CCC(OC8OC(C(=O)O)C(O)C(O)C8OC8OC(CO)C(O)C(OC9OC(C)C(O)C(O)C9O)C8O)C(C)(CO)C7CCC6(C)C4(C)CC5)OC(CO)C(O)C3O)C(O)C2O)C(O)C(O)C1O (stereo not given)
Second: COC(=O)C1=CO[C@@H](O[C@@H]2O[C@H](CO[C@@H]3O[C@H](COC(=O)/C=C/c4cc(OC)c(O)c(OC)c4)[C@@H](O)[C@H](O)[C@H]3O)[C@@H](O)[C@H](O)[C@H]2O)[C@@H]2C(CO)=CC[C@H]12
The max response of the first is higher: 3.83% for the first, -3.63% for the second.

First: C=C1OC2CC(C(=O)O)C=CC2NC1=O (stereo not given)
Second: C=C1C(OC(C)=O)CCC2(C)CC3(OC)OC(=O)C(C)=C3CC12 (stereo not given)
The max response of the first is higher: -1.3% for the first, -3.85% for the second.

Going from `Fc1ccc2nc(CCC#Cc3ccccn3)cn2c1` to `CC(C)(C)CCN1C[C@@H]2C(CNC(=O)c3cc(Cl)cc(Cl)c3)[C@@H]2C1` (stereo not given in full), the max response falls from -4.35% to -6.01%.

`CC1C(=O)OCC2=CCN3CCC(OC(=O)C(C)(O)C1(C)O)C23` (stereo not given) was tested, and the outcome was “inactive”.
In the case of `CCc1ccc(Cc2ccc3c(c2)[C@]2(OC3)O[C@H](CO)[C@@H](O)[C@H](O)[C@H]2O)cc1`, the outcome is reported as “inactive”.
With `O=C(Nc1ccccc1-c1cn2c(CN3CCNCC3)csc2n1)c1ccc2ccccc2n1` the outcome was “inactive”.
In the case of `Cc1ccc(NC(=O)C(=O)NC2CC(C)(C)NC(C)(C)C2)cc1`, the outcome is reported as “inactive”.
For `C[C@@H]1CC[C@]2(C(=O)O[C@@H]3O[C@H](CO)[C@@H](O)[C@H](O)[C@H]3O)CC[C@]3(C)C(=CCC4[C@@]5(C)C[C@@H](O)[C@H](O)[C@](C)(C(=O)O)C5CC[C@]43C)[C@@H]2[C@]1(C)O` (stereo not given in full), the outcome was “inactive”.
With `C[C@H](NC(c1cccc(C[P+](=O)O)c1)[C@H](C)O)c1ccc(Cl)c(Cl)c1` (stereo not given in full) the outcome was “inactive”.
In the case of `C[C@@H]1O[C@@H](O[C@@H]2[C@@H](O)[C@H](O[C@H]3CC[C@@]4(C)C(CC[C@]5(C)C4CC=C4[C@@H]6CC(C)(C)CC[C@]6(C(=O)O[C@@H]6O[C@H](CO)[C@@H](O)[C@H](O)[C@H]6O)CC[C@]45C)C3(C)C)O[C@H](C(=O)O)[C@H]2O)[C@H](O)[C@H](O)[C@H]1O` (stereo not given in full), the outcome is reported as “inactive”.
For `C=C(C(=O)OC)C1C(O)CC2(C)C(=O)CCC(O)(CO)C2C1O` (stereo not given), the outcome was “inactive”.

For `CN(C)C/C=C/C(=O)Nc1cccc(C(=O)Nc2cccc(Nc3ncc(Cl)c(-c4c[nH]c5ccccc45)n3)c2)c1`, the Potency was 259 nM (active).
With `COc1cc2c(cc1OC)-c1[nH]nc(Nc3cccc(F)c3)c1C2` the Potency was 461 nM (active).
